Assay outcomes as filed in PubChem BioAssay.
HIF activator – HIF pathway transcriptional activation; AID 1910; 300,000 compounds, 0.32% hits; U2OS HRE-luciferase reporter, luminescence; normalized: DMSO 0%, desferrioxamine 100%; activation, % at 7.5 µM (by protocol);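 active means mean activation of at least 10% of the iron chelator positive control signal, with at least half of replicates also reaching 10%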
CHT inh – human CHT choline transport inhibition; Q9GZV3; CHT-expressing cells, membrane potential dye, choline response; hits give low values; B-score at 10 µM; 310,000 compounds, 0.86% hits;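 active means B-score over 3 SD under the library average, and starting fluorescence ratio not unusually high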;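 further: choline stimulus applied at its EC90 after an EC20 pre-addition; B-score computed on integrated fluorescence ratio after choline addition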
Target sequence (Q9GZV3 whole entry, looked up): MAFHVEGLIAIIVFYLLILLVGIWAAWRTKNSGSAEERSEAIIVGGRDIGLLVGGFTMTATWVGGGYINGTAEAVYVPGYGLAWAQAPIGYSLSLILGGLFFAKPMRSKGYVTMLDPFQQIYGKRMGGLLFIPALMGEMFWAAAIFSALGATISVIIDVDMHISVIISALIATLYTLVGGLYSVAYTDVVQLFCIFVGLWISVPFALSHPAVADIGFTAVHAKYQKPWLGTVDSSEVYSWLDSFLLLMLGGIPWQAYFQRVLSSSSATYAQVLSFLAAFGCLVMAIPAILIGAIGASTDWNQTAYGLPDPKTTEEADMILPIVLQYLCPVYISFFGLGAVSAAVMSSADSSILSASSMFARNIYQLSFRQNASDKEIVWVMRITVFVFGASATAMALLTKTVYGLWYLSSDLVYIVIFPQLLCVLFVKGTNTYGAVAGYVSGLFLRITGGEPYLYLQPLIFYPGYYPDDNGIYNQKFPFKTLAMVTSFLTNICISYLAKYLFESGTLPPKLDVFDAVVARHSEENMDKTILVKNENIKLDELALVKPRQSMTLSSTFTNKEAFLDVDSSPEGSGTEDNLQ
AI-2 QS mod – modulators of Vibrio harveyi AI-2 quorum sensing system. activity change, % at 7.5 µM. Vibrio harveyi JMH597 AI-2 luminescence/OD600 ratio, 9 h; hits give low values; strain lacks LuxN and CqsS sensors; 0 = neutral-control median. AID 2094. 300,000 compounds, 0.4% hits; in the data active means activity change below about -75%, passing the limit was not always enough;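 further: luminescence divided by OD600 gain over 9 h not by final OD600 alone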
VLA-4 inh – inhibition in a human VLA-4 binding assay; AID 2557; inhibition, % (about 7 µM as worked out from the volumes in the protocol); 330,000 compounds, 0.2% hits; VLA-4 expressing cells, ligand binding flow cytometry; P13612; in the data active means inhibition above about 50%
CHT PAM – allosteric activators of human choline transporter CHT; Q9GZV3; CHT-expressing cells, membrane potential dye, choline EC20; hits give high values; LV-AA mutant CHT in HEK293 cells; B-score at 10 µM; 310,000 compounds, 0.49% hits; AID 488977;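 active means initial fluorescence not abnormally high and integrated response B-score, plate-corrected, over 3 SD above library mean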
Platelet DG rel – platelet dense granule release activity | human platelet-rich plasma, SFLLRN dense granule ATP release, luminescence | inhibition, %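 (compounds screened at 7.5 µM in platelet-rich plasma)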 | 300,000 compounds, 0.22% hits;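 active means mean replicate score, as percent of positive control, at or above 50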
VLA-4 allo CP – confirmation of allosteric modulators of human VLA-4 integrin | U937 cells, HUTS-21 LIBS mAb binding, flow cytometry; LDV ligand present at threefold Kd | inhibition, % at 6.7 µM | shares compounds with VLA-4 inh | 1,300 compounds, 2% hits; in the data active means inhibition above about 40%
Of the large screens only hits and unclear results are named; the others gave an inactive call (follow-up assays come after a bar, where shown). Shown are actives, neighbours in structure and some others; about 2.2% of the full set was active somewhere.

COC(=O)C1=C(COc2ccc(C=O)cc2OC)NC(=O)NC1c1cc(C)ccc1C (centres undefined)	none (no result: HIF activator)
Cc1c(NC(=O)COc2ncnc3c(Cl)cc(Cl)cc23)c(=O)n(-c2ccccc2)n1C	none | VLA-4 allo CP inactive
COc1cccc(NC(=O)CN(c2ccc(C)cc2)S(=O)(=O)c2c(C)nn(C)c2C)c1	none
O=C1OC(c2ccc(F)cc2)=N/C1=C\C=C/c1ccccc1	none | VLA-4 allo CP inactive
COc1ccc2c(c1)N(C)/C(=C1/SC(=NCc3ccccc3)N(c3ccccc3)C1=O)S2	VLA-4 inh 90.5 | VLA-4 allo CP inactive
CC(C)c1ccc(CN2CCN(C(=O)CSc3nnnn3C3CC3)CC2)cc1	none (no result: HIF activator, CHT inh, AI-2 QS mod, CHT PAM, Platelet DG rel)
CCN(CC(=O)NCc1ccc(F)cc1)S(=O)(=O)c1ccc(C)cc1	none | VLA-4 allo CP inactive
CCOC(=O)c1c(C)[nH]c(C(=O)COC(=O)c2ccncc2)c1C	none | VLA-4 allo CP inactive
COC(=O)c1cc2c(ccn2-c2ccc(F)cc2)n1C(C)C	VLA-4 inh 62.9 | VLA-4 allo CP inactive
O=C(/C=C/c1ccccc1)NC(=S)NNC(=O)c1ccco1	AI-2 QS mod inconclusive
CN1CC(c2ccccc2)Oc2ccccc2C1=S (centres undefined)	none
O=C(CSc1ccc2ccccc2n1)N/N=C/c1ccccc1O	none
CC1(C)CC(NS(=O)(=O)c2ccc3ccccc3c2)CC(C)(C)N1	none
CCC(C(=O)OC)n1cnc2c(nnn2-c2cccc(OC)c2)c1=O (centres undefined)	none | VLA-4 allo CP inactive
COc1ccc(NC(=O)Cn2ccc(C(F)(F)F)n2)cc1S(=O)(=O)N1CCOCC1	none (no result: HIF activator, CHT inh, AI-2 QS mod, CHT PAM, Platelet DG rel)
Cc1ccc(CNC(=O)CCCc2cn(C)c3ccccc23)cc1	none | VLA-4 allo CP inactive
Cc1cc(N2CCOCC2)nc2ccc(NC(=S)NC(C)C)cc12	none
Cc1ccc2nc(-c3ccncc3)c(NC3CCCC3)n2c1	none
O=C(Nc1cccc(Cl)c1)OCc1cncs1	none | VLA-4 allo CP inactive
Cc1cccc(NC(=O)C2C3C=CC(O3)C2C(=O)O)c1 (centres undefined)	none
O=C(Nc1cccn(Cc2c(Cl)cccc2Cl)c1=O)C1CC1	none
CCn1cc(C(=O)N[C@@H](CCSC)C(=O)NCCCO)c(=O)c2cc3c(cc21)OCO3	none | VLA-4 allo CP inactive
COc1ccccc1-c1nnc(SCC(=O)Nc2cccnc2Cl)n1C	none (no result: HIF activator, CHT inh, AI-2 QS mod, CHT PAM, Platelet DG rel)
CCOC(=O)c1c(C)[nH]c(C(=O)COC(=O)c2ccco2)c1C	none (no result: HIF activator, CHT inh, AI-2 QS mod, CHT PAM, Platelet DG rel) | VLA-4 allo CP inactive
O=C(Nc1cccc(C2=NCCN2)c1)Nc1cccc(C2=NCCN2)c1	none (no result: HIF activator, AI-2 QS mod, Platelet DG rel)
CCOc1ccc(S(=O)(=O)Nc2cc(OC)ccc2OC)cc1	VLA-4 inh 53.1 | VLA-4 allo CP 56.5
O=C(NCC(c1ccc(F)cc1)N1CCOCC1)c1cccc(Br)c1 (centres undefined)	none
Cc1nc(-c2ccc(NC(=O)c3ccccc3)cc2)cs1	none
Cc1ccc(C(=O)OCC(=O)Nc2ccc(S(N)(=O)=O)cc2)c(O)c1	none | VLA-4 allo CP inactive
COC(=O)[C@]1(C)N[C@H](CN(C)C(=O)Nc2ccc(C(F)(F)F)cc2)[C@@H]2C(=O)N(C)C(=O)[C@@H]21	none (no result: HIF activator, CHT inh, AI-2 QS mod, CHT PAM, Platelet DG rel)
O=C(Nc1ccc(F)cc1)C1CCN(C(=O)c2ccc(F)cc2)CC1	none (no result: HIF activator, CHT inh, AI-2 QS mod, CHT PAM, Platelet DG rel) | VLA-4 allo CP inactive
CCCOc1ccc(C(=O)Nc2cc(S(=O)(=O)N3CCOCC3)ccc2N2CCOCC2)cc1	none (no result: HIF activator, CHT inh, AI-2 QS mod, CHT PAM, Platelet DG rel)
CCOC(=O)c1c(C)[nH]c(C(=O)COC(=O)c2[nH]c(C)c(C(C)=O)c2C)c1C	none
COc1ccc(CNC(=O)Nc2cccs2)cc1OC	none
O=[N+]([O-])c1c(NCCO)cc(N2CCCCC2)c2nonc12	none
COc1ccc(S(=O)(=O)N(C)CC(=O)NCc2ccccc2)cc1OC	none | VLA-4 allo CP inactive
CC(C)CCN(CC(=O)NCc1ccc(F)cc1)S(=O)(=O)c1ccccc1F	none | VLA-4 allo CP inactive
Cc1ccc(C(=O)N2CC(C)CC(C)C2)cc1NC1=NC2CS(=O)(=O)CC2S1 (centres undefined)	none | VLA-4 allo CP inactive
CCOC(=O)c1c(C)[nH]c(C(=O)COC(=O)c2cnccn2)c1C	none (no result: HIF activator, CHT inh, AI-2 QS mod, CHT PAM, Platelet DG rel) | VLA-4 allo CP inactive
Cc1ccc(C)c(-c2cc(C(=O)Nc3cccnc3)c3ccccc3n2)c1	none
COC(=O)c1ccc(-n2c(C)cc(C(=O)CSc3ccc(NC(C)=O)cc3)c2C)cc1	none | VLA-4 allo CP inactive
CC(OC(=O)c1ccc(S(=O)(=O)N2CCCCC2)cc1)C(=O)Nc1ccc(C(N)=O)cc1 (centres undefined)	none (no result: HIF activator, CHT inh, AI-2 QS mod, CHT PAM, Platelet DG rel)
c1ccc(Nc2nc(-c3ccccn3)cs2)cc1	none
CC(=O)NC(CC(=O)OCC(=O)N1CCN(S(=O)(=O)c2ccc(C)cc2C)CC1)c1ccccc1 (centres undefined)	none (no result: HIF activator, CHT inh, AI-2 QS mod, CHT PAM, Platelet DG rel)
O=C(CN1C(=O)c2ccccc2S1(=O)=O)NC1CC2CCC1C2 (centres undefined)	VLA-4 inh 51 (no result: HIF activator) | VLA-4 allo CP inactive
COCCCN(CC(=O)NCc1ccccc1)S(=O)(=O)c1ccc(C)cc1	none | VLA-4 allo CP inactive
CCOc1ccc(S(=O)(=O)Nc2ccccc2C(=O)N(C)C2CCN(C)CC2)cc1	VLA-4 inh 49.7 (no result: HIF activator, CHT inh, AI-2 QS mod, CHT PAM, Platelet DG rel) | VLA-4 allo CP inactive
Cc1ccc[n+](CC(=O)c2ccccc2)c1	none
C=CCn1c(SCC(=O)Nc2c(C)n(C)n(-c3ccccc3)c2=O)nc2ccccc2c1=O	VLA-4 inh 52 (no result: HIF activator, CHT inh, AI-2 QS mod, CHT PAM, Platelet DG rel) | VLA-4 allo CP inactive
CCN1C(=O)c2cccc3c(S(=O)(=O)NCc4ccccc4)ccc1c23	none (no result: HIF activator, CHT inh, AI-2 QS mod, CHT PAM, Platelet DG rel)
COC(=O)c1ccncc1C(=O)Nc1ccc(Oc2ncc(C(F)(F)F)cc2Cl)cc1	VLA-4 inh 50 | VLA-4 allo CP inactive
O=C(O)c1ccccc1NC(=O)C(c1ccccc1)c1ccccc1	none | VLA-4 allo CP inactive
COc1ccc(NC(=O)Cn2nc(C(=O)O)c3ccccc3c2=O)cc1Cl	none
CCOC(=O)c1c(C)[nH]c(C(=O)COC(=O)C2CC2C)c1C (centres undefined)	none | VLA-4 allo CP inactive
Cc1ccc(NC(=O)C2CCN(C(=O)c3ccc(F)cc3)CC2)nc1	none | VLA-4 allo CP inactive
COc1ccc(NC(=O)N2CCCc3ccccc32)cc1	none
O=C(CNS(=O)(=O)c1ccc(Br)cc1)OCc1cc(=O)n2cc(Br)ccc2n1	none | VLA-4 allo CP inactive
CCOc1ccc(CNC(=O)CCS(=O)(=O)Cc2cccc(Cl)c2)cc1OC	none
O=C(Nc1ccc(Cl)cc1)OCc1cncs1	none | VLA-4 allo CP inactive
O=C(Nc1cccc2ccccc12)OCc1cncs1	none
CC1CCc2sc3c(c2C1)c(=O)n(CC(=O)O)c(=O)n3Cc1ccc(Cl)cc1 (centres undefined)	none
COc1ccc2c(C)cc(SCC(=O)Nc3c(C)n(C)n(-c4ccccc4)c3=O)nc2c1	VLA-4 inh 94 | VLA-4 allo CP inactive
